Results published in the supplement of paper PMC6522484.
± gives the standard deviation of the averaged measurements.

Tests used:
DLD1 [1] = assay: cell viability (CellTiter-Glo) relative to plate median (fraction of plate median); higher = more viable cells; conditions: 5 µM; treatment time 24 h; reporter: 7TFP
In short: (§1)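 After seeding in 384-well plates, colorectal cancer cell lines carrying stable lentiviral TCF/Wnt firefly luciferase reporters (7TFP or TCF4/Wnt) were left 24 h. Library compounds were then added at a final 5 µM for 24 h. A Tecan F500 reader measured firefly luciferase or CellTiterGlo luminescence on parallel plates, with each well normalised to the plate median by webcellHTS2 (additive, no log transformation), and two independent replicates averaged.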

HCT116 = assay: as above; conditions: 5 µM; treatment time 24 h; reporter: TCF4/Wnt
In short: as §1

SW480 [2] = assay: as above; conditions: 5 µM; treatment time 24 h; reporter: 7TFP
In short: as §1

DLD1 [3] = assay: TCF/Wnt firefly luciferase reporter signal relative to plate median (fraction of plate median); higher = higher Wnt reporter signal; conditions: 5 µM; treatment time 24 h; reporter: 7TFP
In short: as §1

SW480 [4] = assay: as above; conditions: 5 µM; treatment time 24 h; reporter: 7TFP
In short: as §1

SMILES | cell viability (DLD1 [1]) | cell viability (HCT116) | cell viability (SW480 [2]) | TCF/Wnt firefly luciferase reporter signal (DLD1 [3]) | TCF/Wnt firefly luciferase reporter signal (SW480 [4])
NC[C@@H]1O[C@H](O[C@H]2[C@@H](O)[C@H](O[C@@H]3[C@@H](O)[C@H](N)C[C@H](N)[C@H]3O[C@H]3O[C@H](CO)[C@@H](O)[C@H](O)[C@H]3N)O[C@@H]2CO)[C@H](N)[C@@H](O)[C@@H]1O | 1.1 ± 0.035 | 0.975 ± 0.064 | 1.065 ± 0.0071 | 0.901 ± 0.043 | 0.995 ± 0.11
COc1ccc(-c2c(O)c3c(OC)c4c(cc3oc2=O)OC(C)(C)C=C4)cc1 | 1.01 | 0.968 ± 0.088 | 0.9495 ± 0.0092 | 1.07 ± 0.014 | 1.07 ± 0.035
CC(C)=CCc1cccc2c(C[C@@H]3NC(=O)[C@H](C)NC3=O)c[nH]c12 [Terezine D] | 1.03 ± 0.021 | 0.9635 ± 0.0021 | 0.981 ± 0.084 | 1.12 ± 0.31 | 0.92 ± 0.0099
Cc1c(Nc2ncccc2C(=O)O)cccc1C(F)(F)F | 0.977 ± 0.016 | 1.1 ± 0.11 | 1.04 ± 0.042 | 1.11 ± 0.057 | 0.948 ± 0.14
CC(C)=CCC/C(C)=C\CO | 0.992 ± 0.082 | 1.02 ± 0.042 | 1.1 ± 0.05 | 0.999 ± 0.016 | 0.964 ± 0.046
Cc1cccc(Nc2ccccc2C(=O)O)c1C | 1.03 ± 0.1 | 1 ± 0.038 | 1.07 ± 0.014 | 0.927 ± 0.052 | 1.01 ± 0.089
CC(C)CCC[C@@H](C)[C@H]1CC[C@H]2[C@@H]3CC(=O)[C@H]4C[C@@H](O)CC[C@]4(C)[C@H]3CC[C@]12C [5alpha-CHOLESTAN-3beta-OL-6-ONE] | 0.985 ± 0.05 | 1.01 ± 0.014 | 1.015 ± 0.0071 | 0.904 ± 0.15 | 0.874 ± 0.047
CC(C)(C)NC[C@H](O)COc1cccc2c1CCCC2=O | 0.99 ± 0.043 | 1.03 ± 0.075 | 0.9555 ± 0.0035 | 0.886 ± 0.0085 | 0.981 ± 0.084
NC[C@@H]1O[C@@H](O[C@H]2[C@H](O)[C@@H](O[C@H]3O[C@H](CO)[C@@H](O)[C@H](N)[C@H]3O)[C@H](N)C[C@@H]2N)[C@@H](O)[C@H](O)[C@H]1O | 0.986 ± 0.091 | 1.04 ± 0.014 | 0.94 ± 0.0042 | 1.02 ± 0.035 | 0.988 ± 0.031
NC(=O)c1ncn([C@@H]2O[C@H](CO)[C@@H](O)[C@H]2O)n1 | 1.12 ± 0.035 | 1.04 ± 0.064 | 1.01 ± 0.021 | 1.22 ± 0.23 | 0.986 ± 0.09
CO[C@@]12[C@H](COC(N)=O)C3=C(C(=O)C(C)=C(N)C3=O)N1C[C@@H]1N[C@@H]12 | 1.12 ± 0.057 | 1.01 | 1.25 ± 0.021 | 0.974 ± 0.094 | 0.843 ± 0.13
COc1ccccc1OCC(O)COC(N)=O (stereo not given) | 1.02 ± 0.076 | 1.01 ± 0.089 | 0.995 ± 0.035 | 0.982 ± 0.054 | 0.967 ± 0.047
C/C=C/C/C=C/CCC(=O)[C@H]1O[C@H]1C(N)=O [Cerulenin] | 0.927 ± 0.092 | 0.951 ± 0.069 | 0.946 ± 0.018 | 1.01 ± 0.11 | 0.993 ± 0.025
CN(C)c1ccc(C(=C2C=CC(=[N+](C)C)C=C2)c2ccc(N(C)C)cc2)cc1 | 0.703 ± 0.016 | 0.381 ± 0.17 | 0.679 ± 0.013 | 0.529 ± 0.091 | 0.465 ± 0.012
CC(C)[N+](C)(CCOC(=O)C1c2ccccc2Oc2ccccc21)C(C)C | 0.979 ± 0.021 | 1.01 ± 0.14 | 0.984 ± 0.017 | 1.06 ± 0.1 | 1.04 ± 0.06
NC(CO)C(=O)NNCc1ccc(O)c(O)c1O (stereo not given) | 1.03 ± 0.028 | 1.07 ± 0.13 | 1.02 ± 0.021 | 1.07 ± 0.021 | 1.08 ± 0.021
